Screening data as filed in PubChem.
An excerpt weighted towards active compounds, which were near 4.8% of everything screened.
PfHsp90 set2: growth inhibition of PfHsp90-expressing yeast, primary screen, antimalarial PfHsp90 inhibitor project, S. cerevisiae, BacTiter-Glo luminescence, single point, set 2. BacTiter-Glo ATP, 48 h; yeast lacking PDR1 and PDR3 efflux regulators. inhibition, % at 9.4 µM. hit rate 0.32% among 310,000. AID 504621, 2011;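 active = every replicate shows inhibition above about 80%, whatever the replicate mean, limit read from the data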
tim23-1 inh: growth inhibitors of tim23-1 mutant yeast, primary screen, luminescence, uHTS; S. cerevisiae tim23-1 growth, BacTiter-Glo luminescence, 24 h; inhibition, % at 20 µM; hit rate 1.3% among 330,000;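 active = growth inhibition of the mutant yeast at or above 50%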;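 note: temperature-sensitive mutant grown at 25 °C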
tim10-1 inh: growth inhibitors of tim10-1 mutant yeast, primary screen, luminescence, uHTS. inhibition, % at 20 µM. AID 463190, 2010. hit rate 2.2% among 330,000. S. cerevisiae tim10-1 ts strain growth, BacTiter-Glo, 24 h;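 active = inhibition of at least 40%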;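 note: mutant grown at 25 °C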
SKKanGAS inh: S. pyogenes SKKanGAS growth inhibitors in kanamycin, primary screen, streptokinase expression inhibitor project, SKKanGAS strain, BacTiter-Glo luminescence | 6 h | AID 1662, 2009 | hit rate 1.3% among 300,000 | inhibition, % at 7.5 µM;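 active = mean replicate score, as percent of positive control median, at least 50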;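 note: strain carries kanamycin resistance gene driven by streptokinase promoter and grows in 40 µg/ml kanamycin; loss of luminescence reflects streptokinase promoter inhibition or plain growth inhibition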
NALP1 yeast inh: NALP1 inflammasome inhibitors in reconstituted yeast, colorimetric, S. cerevisiae, triplicate retest; hit rate 0.61% among 280,000; inhibition, % at 10 µM; AID 2071, 2009; S. cerevisiae NALP1/ASC/caspase-1 growth, X-gal OD620, 72 h; in the data active = inhibition mostly above about 24%, no sharp cut-off; inactive = mostly below about 32%
TIM10 inh: growth inhibitors of isogenic TIM10 control yeast, primary screen, counter-screen for tim10-1 yeast inhibitor project, luminescence, uHTS; S. cerevisiae TIM10 strain growth, BacTiter-Glo luminescence, 24 h; inhibition, % at 10 µM; hit rate 1.4% among 330,000; AID 463195, 2010;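 active = inhibition of 40% or more at the single tested concentration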;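 note: wild-type TIM10 isogenic control strain grown at permissive 25 °C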
Numbers stand for hits.

What do the screens show for `COc1ccc(OC)c(NC(=O)C(=O)NNC(=O)COc2ccc(Br)cc2C)c1`?
PfHsp90 set2: inactive; tim23-1 inh: inactive; tim10-1 inh: inactive; SKKanGAS inh: 121; NALP1 yeast inh: inactive; TIM10 inh: inactive

What do the screens show for `Cc1ccc(/C=c2\sc3nc(-c4cccs4)nn3c2=O)o1`?
PfHsp90 set2: inactive; tim23-1 inh: inactive; tim10-1 inh: inactive; SKKanGAS inh: inactive; NALP1 yeast inh: inactive; TIM10 inh: inactive

How did CC1Sc2ccc(S(=O)(=O)N3CCN(c4ccccc4)CC3)cc2NC1=O (stereo not drawn) do in these assays?
PfHsp90 set2: inactive; tim23-1 inh: inactive; tim10-1 inh: inactive; SKKanGAS inh: inactive; NALP1 yeast inh: inactive; TIM10 inh: inactive

How did CC(=NNC(=S)N1CC2CCC(CC2)C1)c1cnccn1 do in these assays?
PfHsp90 set2: 145

How did C=C[C@@H]1CN2CCC1C[C@@H]2[C@@H](O)c1ccnc2ccc(OC)cc12 (stereo partly drawn) do in these assays?
PfHsp90 set2: inactive; tim23-1 inh: inactive; tim10-1 inh: inactive; SKKanGAS inh: inactive; NALP1 yeast inh: inactive; TIM10 inh: inactive

Results for COC(=O)Cc1c(O)ccn(CCc2ccc(S(N)(=O)=O)cc2)c1=O ?
PfHsp90 set2: inactive; tim23-1 inh: inactive; tim10-1 inh: inactive; SKKanGAS inh: inactive; NALP1 yeast inh: inactive; TIM10 inh: inactive

What do the screens show for `c1cc(SC2CCCCC2)cc(-c2nc3cnccn3c2NC2CCCCC2)c1`?
PfHsp90 set2: inactive; tim23-1 inh: inactive; tim10-1 inh: inactive; TIM10 inh: inactive

What do the screens show for `Cc1ccc(NC(=O)CSc2nc(C)c(Cc3ccccc3)c(=O)[nH]2)cc1C`?
PfHsp90 set2: inactive; tim23-1 inh: inactive; tim10-1 inh: inactive; SKKanGAS inh: inactive; NALP1 yeast inh: inactive; TIM10 inh: inactive

What do the screens show for `CC(C)C(=O)Nc1cccc(-c2nc3ccccc3c(=O)o2)c1`?
PfHsp90 set2: inactive; tim23-1 inh: inactive; tim10-1 inh: inactive; SKKanGAS inh: inactive; NALP1 yeast inh: inactive; TIM10 inh: inactive

What do the screens show for `COc1ccc(OC)c(/C=C/C(=O)Nc2ccc3c(c2)CCC3)c1`?
PfHsp90 set2: inactive; tim23-1 inh: inactive; tim10-1 inh: inactive; SKKanGAS inh: inactive; NALP1 yeast inh: inactive; TIM10 inh: inactive

What do the screens show for `COC(=O)c1sc(-c2ccc(C(C)(C)C)cc2)cc1NC(=O)CSCC(=O)O`?
PfHsp90 set2: inactive; tim23-1 inh: inactive; tim10-1 inh: inactive; SKKanGAS inh: 57; TIM10 inh: inactive

How did NNC(=O)COc1ccc(F)cc1 do in these assays?
PfHsp90 set2: inactive; tim23-1 inh: inactive; tim10-1 inh: inactive; SKKanGAS inh: inactive; NALP1 yeast inh: inactive; TIM10 inh: inactive

Results for CCCCN1C=CC(=C2N=c3cccc([N+](=O)[O-])c3=N2)C=C1 ?
PfHsp90 set2: inactive; tim23-1 inh: inactive; tim10-1 inh: inactive; SKKanGAS inh: inactive; NALP1 yeast inh: inactive; TIM10 inh: inactive

How did Oc1c(N=NC(=S)Nc2ccccc2F)c2ccccc2n1Cc1cccc(Cl)c1 do in these assays?
PfHsp90 set2: inactive; tim23-1 inh: inactive; tim10-1 inh: inactive; SKKanGAS inh: 52; NALP1 yeast inh: inactive; TIM10 inh: inactive

Results for COC(=O)c1ccccc1SC1CC(=O)N(c2ccccc2)C1=O (stereo not drawn) ?
PfHsp90 set2: inactive; tim23-1 inh: inactive; tim10-1 inh: inactive; SKKanGAS inh: inactive; NALP1 yeast inh: 78; TIM10 inh: inactive

What do the screens show for `Fc1ccc(Cc2nnc(-c3cccs3)o2)cc1`?
PfHsp90 set2: inactive; tim23-1 inh: inactive; tim10-1 inh: inactive; SKKanGAS inh: inactive; NALP1 yeast inh: inactive; TIM10 inh: inactive

What do the screens show for `C[C@@H]1CC=C[C@H]2[C@H]1C(=O)N(Cc1ccccc1)[C@H]2c1ccc(Br)cc1F`?
PfHsp90 set2: inactive; tim23-1 inh: inactive; tim10-1 inh: inactive; SKKanGAS inh: 52; NALP1 yeast inh: inactive; TIM10 inh: inactive

How did CCCOP(=O)(OCCC)c1c([N+](=O)[O-])cc(C(F)(F)F)cc1[N+](=O)[O-] do in these assays?
PfHsp90 set2: inactive; tim23-1 inh: inactive; tim10-1 inh: inactive; SKKanGAS inh: inactive; NALP1 yeast inh: inactive; TIM10 inh: inactive

What do the screens show for `CSc1nsc2nc(=O)c(/C=C3\C=Nc4ccccc43)c(N)n12`?
PfHsp90 set2: inactive; tim23-1 inh: inactive; tim10-1 inh: inactive; SKKanGAS inh: 50; NALP1 yeast inh: inactive; TIM10 inh: inactive

What do the screens show for `O=C(O)c1cccnc1SC1CC(=O)N(CCc2ccccc2)C1=O` (stereo not drawn)?
PfHsp90 set2: inactive; tim23-1 inh: inactive; tim10-1 inh: inactive; SKKanGAS inh: inactive; NALP1 yeast inh: 40; TIM10 inh: inactive

What do the screens show for `O=C(Nc1cccc(S(=O)(=O)N2CCCC2)c1)c1ccco1`?
PfHsp90 set2: inactive; tim23-1 inh: inactive; tim10-1 inh: inactive; TIM10 inh: inactive

Results for CCNC(=O)Oc1ccc[nH]c1=O ?
PfHsp90 set2: inactive; tim23-1 inh: inactive; tim10-1 inh: inactive; SKKanGAS inh: inactive; NALP1 yeast inh: 37; TIM10 inh: inactive

What do the screens show for `O=C(O)CCCn1cc(NC(=O)c2cccc(F)c2)cn1`?
PfHsp90 set2: inactive; tim23-1 inh: inactive; tim10-1 inh: inactive; SKKanGAS inh: inactive; NALP1 yeast inh: 27; TIM10 inh: inactive

How did c1cc2c(c(NCc3ccncc3)c1)CCCC2 do in these assays?
PfHsp90 set2: inactive; tim23-1 inh: inactive; tim10-1 inh: inactive; SKKanGAS inh: inactive; NALP1 yeast inh: 38; TIM10 inh: inactive

What do the screens show for `CC1=CC(=O)C=C(C)C1=NOS(=O)(=O)c1ccccc1`?
PfHsp90 set2: 106; SKKanGAS inh: inactive; NALP1 yeast inh: 104

Results for CCS(=O)(=O)Nc1ccc2c(c1)N(C(C)=O)c1ccccc1CC2 ?
PfHsp90 set2: inactive; tim23-1 inh: inactive; tim10-1 inh: inactive; SKKanGAS inh: inactive; NALP1 yeast inh: 28; TIM10 inh: inactive

Results for O=C(COC(=O)c1ccccc1C(=O)c1ccc(Cl)c([N+](=O)[O-])c1)NC1CCCCCC1 ?
tim23-1 inh: inactive; tim10-1 inh: inactive; SKKanGAS inh: inactive; NALP1 yeast inh: 36; TIM10 inh: inactive

Results for Cc1ccccc1NC1=C/C(=N\S(=O)(=O)c2ccc(C(=O)O)cc2)c2ccccc2C1=O ?
PfHsp90 set2: inactive; tim23-1 inh: inactive; tim10-1 inh: inactive; SKKanGAS inh: 95; NALP1 yeast inh: inactive; TIM10 inh: inactive

Results for CCC(C)OC1OC(CO)C(O)C(O)C1NC(C)=O (stereo not drawn) ?
PfHsp90 set2: inactive; tim23-1 inh: inactive; tim10-1 inh: inactive; SKKanGAS inh: inactive; NALP1 yeast inh: inactive; TIM10 inh: inactive
